AID inh – blocks human AID cytidine deaminase activity | Q9GZX7 | AID deamination FRET fluorescence, UDG-coupled, 4 h | Potency, µM (top dose mostly 115 µM), hits mostly inhibitors | 91,000 compounds, 0.32% hits | AID 1347428; further: nearly all actives have a fitted effect of over 25% in size
Target sequence (Q9GZX7 whole entry, looked up): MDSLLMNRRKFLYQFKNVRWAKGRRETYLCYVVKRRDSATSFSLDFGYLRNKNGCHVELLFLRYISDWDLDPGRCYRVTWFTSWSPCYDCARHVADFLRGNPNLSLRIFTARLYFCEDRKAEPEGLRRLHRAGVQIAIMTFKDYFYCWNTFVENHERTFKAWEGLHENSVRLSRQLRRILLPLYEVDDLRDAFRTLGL
UDG counter – counter-screen for AID inhibitors: uracil-DNA glycosylase inhibition. FRET deamination/UDG coupled assay, UDG read, 4 h. Potency, µM (highest dose often 115 µM), usual class: inhibitors. 91,000 compounds, 0.14% hits. AID 1347430; further: nearly all actives have a fitted effect of over 65% in size
Each line names hits and unclear results; the compound was inactive in the other large screens. Only some compounds are listed: those with a hit (about 0.47% of all), similar ones and a draw of the others. The call rests on the fitted dose curve; in most records, active means well fitted curve in the direction sought with a large enough effect; inconclusive means small, poorly fitted or top-dose-only effect, or another doubt; inactive means no such curve, though single readings can be large; an effect the other way counts as inactive or inconclusive.

COC(=O)c1cc(COC(=O)C2COc3ccccc3O2)oc1C (stereo not given)	none
COc1cccc(Cn2cc(C(=O)c3ccc(Cl)cc3)c(=O)c3ccccc32)c1	AID inh 28.2µM
COc1ccc(N2CCN(C(=O)c3cc4c(-c5ccccc5F)nn(C)c4s3)CC2)cc1	AID inh inconclusive
N#Cc1ccc(NC(=O)CNc2cc(S(=O)(=O)N3CCCCC3)ccc2N2CCCCC2)cc1	none
CCC(C(=O)NN1CCCCC1)c1ccccc1 (stereo not given)	none
CCOc1ccc(NC(=O)CN(c2ccccc2OCC)S(=O)(=O)c2ccccc2)cc1	AID inh inconclusive
COc1ccc(-n2cc(-c3ccccc3)c3c(NC4CCCC4)ncnc32)cc1	AID inh 35.5µM
COc1cc(NC(=O)CSc2nc(-c3ccc(C)cc3)nc3c2Cc2ccccc2O3)cc(OC)c1	none
COC(=O)c1cccc(S(=O)(=O)Nc2ccc(Cl)c3cccnc23)c1	none
CC1CCCc2sc(N)c(C#N)c21 (stereo not given)	none
O=C(NCc1ccccc1)c1ccccc1CSc1nc2ccccc2o1	none
COc1ccccc1Nc1nn2c(=O)c3ccc(C(=O)NCc4cccs4)cc3nc2s1	none
COc1ccccc1Cn1cc(C(=O)c2ccc(Cl)cc2)c(=O)c2ccccc21	none
CC(CNC(=O)c1sc2ncccc2c1-n1cccc1)c1ccccc1 (stereo not given)	AID inh 79.4µM
Cc1cc(NC(=O)CCN2CCN(Cc3cccc4ccccc34)CC2)ccc1Br	AID inh inconclusive, UDG counter 89.1µM
CC(C)CN(CC(C)C)CC(O)Cn1cc(/C=C/C(=O)c2ccccc2)c2ccccc21 (stereo not given)	AID inh inconclusive
Cc1ccc(NC(=O)COc2ccc(-c3nn(C)c(=O)c4ccccc34)cc2)cc1	AID inh inconclusive
O=C(CSc1nc(-c2ccc(F)cc2)nc2c1Cc1ccccc1O2)Nc1cccc(C(=O)O)c1	AID inh 40µM
Cc1ccc(C(=O)Nc2sc3c(c2C(=O)NCc2ccco2)CCC(C(C)(C)C)C3)cc1 (stereo not given)	none
O=C(COc1cc(OCC(=O)N2CCNC2=O)c(Cl)cc1Cl)N1CCNC1=O	none
CCN(CC)S(=O)(=O)c1cc(-c2nnc(Nc3ccc(OC)c(C(N)=O)c3)c3ccccc23)ccc1C	AID inh 35.5µM, UDG counter inconclusive
Cc1ccc(Cc2nc3ccccc3nc2SCC(=O)N2CCC(C)CC2)cc1	AID inh inconclusive
CCN(CC)S(=O)(=O)c1cc(C)c(C)c(NS(=O)(=O)/C=C/c2ccccc2)c1	none
COc1ccc(C(=O)C(C)OC(=O)c2cc(OC)cc(OC)c2)cc1 (stereo not given)	none
CC(C)Cc1ccc(S(=O)(=O)N2CCC(c3ccncc3)CC2)cc1	AID inh 35µM
COCCNC(=O)c1cc2c(Cl)nc3ccc(C)cc3c2s1	AID inh inconclusive
CCCCN(CCCC)CCNC(=O)c1cn(CC)c2ccc(S(=O)(=O)N3CCc4ccccc4C3)cc2c1=O	AID inh 28µM, UDG counter inconclusive
Cc1ccc(-c2nnc(Nc3ccc(Cl)c(Cl)c3)c3ccccc23)cc1S(=O)(=O)N(C)C	none
Cc1ccc(NC(=O)c2c(C)oc3ncnc(N4CCCCC4)c23)cc1Cl	UDG counter inconclusive
COc1ccc(C(=O)Nc2nc3c(s2)CCc2cc(OC)ccc2-3)cc1	UDG counter 79µM
CCN1CCN(CCC(=O)Nc2sc(-c3ccccc3)cc2C(=O)OC)CC1	none
CC(C)CCn1c(C2CC(=O)N(Cc3ccc(F)cc3)C2)nc2ccccc21 (stereo not given)	none
O=C(O)c1cccc(NC(=O)c2cccc(S(=O)(=O)Nc3cccc(C(=O)O)c3)c2)c1	none
Cc1ccc(/C=C/c2onc(C)c2S(=O)(=O)N2CCC(C(=O)N3CCC(N(C)C(C)C)CC3)CC2)cc1	AID inh 44.7µM
COc1cc(OC)c(NC(c2nnc(-c3ccccc3)o2)c2ccc(F)cc2Cl)cc1Cl (stereo not given)	none
O=C(Nc1cccc(C(=O)Nc2ccc(S(=O)(=O)O)c3cc(S(=O)(=O)O)cc(S(=O)(=O)O)c23)c1)Nc1cccc(C(=O)Nc2ccc(S(=O)(=O)O)c3cc(S(=O)(=O)O)cc(S(=O)(=O)O)c23)c1	AID inh 50µM
N#C/C(=C\c1ccc(-c2ccc(C(=O)O)cc2)o1)c1nc2ccccc2[nH]1	none
CCCCOc1ccc(CN2C(=O)C(=O)c3cc(C)ccc32)cc1OC	AID inh inconclusive
Fc1ccc(CNc2nc(-c3ccccc3)cc(C(F)(F)F)n2)cc1	AID inh 44.7µM
Clc1cccc(-n2cc(-c3ccccc3)c3c(NC4CCCC4)ncnc32)c1	AID inh inconclusive
O=C(CC1CC2CCC1C2)OCC(=O)c1ccc2c(c1)OCO2 (stereo not given)	none
O=c1[nH]c(SCc2ccc([N+](=O)[O-])cc2)nc2c1CCCC2	UDG counter inconclusive
COc1cc(CNC(=O)c2ccc3c(c2)NC(=O)CCS3)ccc1OCc1ccccc1	none
CC(C)c1ccc(Nc2ncnc3onc(-c4ccc(F)cc4)c23)cc1	AID inh inconclusive, UDG counter 89.1µM
C=CC[n+]1c(C)ccc2ccc(C)cc21	none
Cc1c(-c2ccccc2)oc2c(C(=O)OCC(=O)Nc3ccc(F)cc3F)cccc2c1=O	none
COc1ccccc1CN1CCC(CNC(=O)c2cnn(-c3ccc(C)c(C)c3)c2C2CCN(C(=O)OC(C)(C)C)CC2)CC1	AID inh inconclusive
Cc1noc2ncnc(Nc3ccc(F)cc3)c12	none
CC(C)CCNC(=O)CC(c1ccc(F)cc1)N1Cc2ccccc2C1=O (stereo not given)	none
CCOC(=O)N1CCc2c(sc3c2c(=O)n(-c2ccc(CC)cc2)c(=O)n3Cc2cccc(Cl)c2)C1	none
CC(C)(C)OC(=O)N1CCC(c2c(C(=O)N3CCC(c4ccccc4)C3)cnn2-c2ccc(Cl)cc2)CC1 (stereo not given)	AID inh 40µM, UDG counter inconclusive
Cc1cc(C)c(OCC(=O)N(Cc2ccco2)Cc2ccco2)c(C)c1	AID inh 45µM
NC(=O)COc1ccc(C2CC(=O)Nc3nc(N4CCCCC4)sc32)cc1 (stereo not given)	AID inh 22.4µM
CCOc1ccc(Nc2cc(C)nc3ccc(Cl)cc23)cc1	none
COc1ccc(-c2noc(CSc3nnc(-c4ccncc4)n3-c3ccc(OC)cc3)n2)cc1	AID inh inconclusive, UDG counter 79µM
CC(=O)N1CCN(c2ncnc3c2c(-c2ccccc2)cn3-c2cccc(C)c2)CC1	AID inh inconclusive, UDG counter 79.4µM
Cc1cccc(Cn2c(=O)n3nc(-c4ccccc4)nc3c3ccccc32)c1	AID inh 79.4µM
C[N+]1(CC#Cc2ccc(C#CC[N+]3(C)CCCC3)cc2)CCCC1	none
CC(C)Cc1nc2cccnc2n1C1CCN(S(=O)(=O)c2ccc3c(c2)CCCC3)CC1	UDG counter 79µM
COc1cccc(-c2nc(CS(=O)CC(=O)N3CCN(c4cccc(C(F)(F)F)c4)CC3)c(C)o2)c1 (stereo not given)	AID inh 45µM
CCN(CC)CCNC(=O)c1ccc2c(=O)n3nc(Nc4ccccc4)sc3nc2c1	AID inh 71µM
Cc1cccc(N(CC(=O)NCCc2ccccc2)S(=O)(=O)c2ccccc2)c1C	none
COc1ccc(C2CC(=O)Nc3nc(N)sc32)cc1OC1CCCC1 (stereo not given)	AID inh inconclusive
Cc1cc(C(F)(F)F)nc(SC(C(=O)O)c2ccccc2)n1 (stereo not given)	none
O=C(Nc1ccc(OC(F)(F)F)cc1)C1CCN(S(=O)(=O)c2cccs2)CC1	UDG counter inconclusive
O=c1n(Cc2cccc(F)c2)c2ccccc2c2nc(-c3ccccc3)nn12	none
N#Cc1c(NC(=O)CCn2nnc(-c3cccc(Cl)c3)n2)sc2c1CCCC2	none
